# Hits are enriched below; roughly 5.5% of the tested compounds scored in any of these assays.
# uPA surface inh – qHTS for Inhibitors of Cell Surface uPA Generation | actives 0.31% (n = 330,000) | Potency, µM (titrated, usually from 38.3 µM), inactives show top-dose activity change, negative = inhibition, hits mostly inhibitors | cell surface uPA generation assay, qHTS | AID 540303, 2011; active means well fitted inhibition curve with a large enough effect; inconclusive means small, poorly fitted or top-dose-only effect; inactive means no such curve, though single readings can be large or run the other way; tested in mouse RAW 264.7 cells; further: on the % scale 0 is the no-effect control and ±100 the full control effect; nearly all actives have a fitted effect of over 55% in size
# a7 integrin act – qHTS for Activators of Integrin-Mediated Alleviation for Muscular Dystrophy. actives 0.064% (n = 350,000). Potency, µM (top dose mostly 38.3 µM), inactives show top-dose activation, most hits filed as activators. alpha7betagal myoblasts, beta-gal FDG fluorescence, 48 h;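 further: 100% = response of the positive control SU9516; nearly all actives have a fitted effect of over 60% in size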
#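 alpha7betagal+/- myoblasts (passage 13, 250/well) treated 48 h at 37C with compounds at 1:260 dilution of DMSO stock. Lysed, then beta-galactosidase activity read as FDG fluorescence (ex 480/em 540) after 30 min, with pre-read for autofluorescence.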
# RORgamma inh – qHTS for inhibitors of ROR gamma transcriptional activity; Nuclear receptor ROR-gamma (Mus musculus), P51450; Potency, µM (doses to about 53.6 µM), inactives show top-dose activity change, negative = inhibition, actives largely listed as inhibitors; Drosophila S2 Gal4-RORgamma UAS-luciferase reporter, 20 h; actives 5.4% (n = 310,000); further: on the % scale 0 is the no-effect control and ±100 the full control effect; nearly all actives have a fitted effect of over 60% in size
# Target sequence (P51450 whole entry, looked up, the tested form may be a part): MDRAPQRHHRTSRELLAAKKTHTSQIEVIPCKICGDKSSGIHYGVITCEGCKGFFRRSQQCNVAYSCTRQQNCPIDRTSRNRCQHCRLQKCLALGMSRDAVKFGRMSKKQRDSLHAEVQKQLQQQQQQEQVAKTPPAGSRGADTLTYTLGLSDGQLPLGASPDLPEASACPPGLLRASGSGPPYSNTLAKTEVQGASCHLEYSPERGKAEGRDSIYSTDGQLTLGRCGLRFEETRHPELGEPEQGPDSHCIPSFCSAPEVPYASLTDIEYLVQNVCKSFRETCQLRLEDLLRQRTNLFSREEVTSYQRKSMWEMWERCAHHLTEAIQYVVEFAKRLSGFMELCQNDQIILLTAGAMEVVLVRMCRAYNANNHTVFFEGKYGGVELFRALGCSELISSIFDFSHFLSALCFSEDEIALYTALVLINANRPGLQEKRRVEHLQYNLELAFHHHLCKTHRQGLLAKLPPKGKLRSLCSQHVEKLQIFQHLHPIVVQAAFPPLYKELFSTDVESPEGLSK
#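 Drosophila Schneider cells stably carrying a metallothionein-driven Gal4 DBD–ROR gamma fusion and a UAS-Photinus luciferase reporter were exposed to compound for 1 hr, then induced with copper sulfate (700 uM final) for 20 hr at ambient temperature before luminescence reading.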
# Gal4-VP16 FLuc – VP16 counterscreen qHTS for inhibitors of ROR gamma transcriptional activity; Drosophila S2 Gal4-VP16 UAS-luciferase, luminescence, 20 h; Potency, µM (top dose mostly 53.6 µM), for the others: at the highest dose activity, negative = inhibition, hits mostly inhibitors; actives 3.5% (n = 310,000); AID 2546, 2010;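 further: Gal4-VP16 expression switched on by copper sulfate through the metallothionein promoter; on the % scale 0 is the no-effect control and ±100 the full control effect; nearly all actives have a fitted effect of over 50% in size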
# Mito fusion yeast – qHTS Assay for Small Molecule Inhibitors of Mitochondrial Division or Activators of Mitochondrial Fusion | S. cerevisiae fusion-defective mutant growth rescue, CellTiterGlo 48 h | Potency, µM (top dose mostly 46.1 µM), without a hit: at the highest dose growth rescue (activation), hits mostly activators | actives 0.23% (n = 320,000); further: % of control where 0% means no effect; nearly all actives have a fitted effect of over 45% in size
#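 Growth-rescue viability read-out: after 48 h at the non-permissive 37C in glycerol/ethanol YPEG, yeast mitochondrial fusion mutants are measured by CellTiterGlo luminescence; compounds (23 nl pinned per well) restoring growth score as division inhibitors or fusion activators.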
# BCR signal inh – qHTS Assay to Find Inhibitors of Chronic Active B-Cell Receptor Signaling; ABC-DLBCL IkBa-CBG/CBR reporter, luminescence ratio, 4 h; Potency, µM (series often up to 46.1 µM), for the others: at the highest dose activity change, negative = inhibition, hits mostly inhibitors; actives 0.05% (n = 340,000); AID 493014, 2011; active means well fitted inhibition curve with a large enough effect in the signal ratio, with a control signal flat, not every such curve was filed as active; inconclusive means small, poorly fitted or top-dose-only effect, or effect the other way, or a change in a side signal; the % refers to the signal ratio;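 further: plate controls were basal doxycycline-induced cells for no effect and cells given 10 µM MG132 for full effect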
#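 Cell line TMD8 (human ABC DLBCL), stably expressing tet-inducible CBG68-IkBa fusion and CBR; IMDM/0.5% FBS; cpd up to 46 uM; dox induction, 4 h, 37C/5% CO2; dual luminescence; green/red ratio; MG132 control.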
# * hit, by the source's call; ? = inconclusive; . = no result given; [ ] = remark or other dose. Unless noted, the call rests on the fitted dose curve; in most records, active means well fitted curve in the direction sought with a large enough effect; inconclusive means small, poorly fitted or top-dose-only effect, or another doubt; inactive means no such curve, though single readings can be large; an effect the other way counts as inactive or inconclusive. Potency means the concentration at half of the fitted maximal effect.
SMILES,uPA surface inh,a7 integrin act,RORgamma inh,Gal4-VP16 FLuc,Mito fusion yeast,BCR signal inh
CCOc1ccccc1C(=S)NC1CCCCC1,3%,10%,10µM*,?,-12%,?
O=C(COc1ccc(Cl)cc1)NCCc1ccccn1,-2%,25%,0%,4%,12%,?
Cc1sc2ncnc(NCc3ccco3)c2c1C,-3%,0%,19%,20µM*,-8%,?
Cc1ccc(Cn2ccsc2=NC(=O)CCl)cc1,2µM*,-64%,?,?,2%,?
Cc1cc(C)cc(NC(=S)NCc2cccnc2)c1,0%,2%,?,?,-5%,?
C/C(=C\C(=O)c1ccccc1)NNc1nc2ccccc2s1,-2%,-42%,7.9µM*,?,1%,-3%
S=C(Nc1ccc(Cl)c(Cl)c1)N1CCOCC1,0%,-12%,-36%,6%,1%,?
Cc1ccc(NC2CC(=O)N(CCc3ccccc3)C2=O)cc1 (stereo not given),.,-4%[7.66 µM],4µM*,-11%,8%,?
COc1ccc(N2C(=O)CC(NNc3nc4ccccc4s3)C2=O)cc1 (stereo not given),1%,-25%,21%,-13%,1%,1%
NC(=O)c1cccc(N=Cc2cc(Cl)cc(Cl)c2O)c1,7%,2%,4%,8%[10 µM],2%,-1%
COC(=O)C1(C)CN(S(=O)(=O)c2ccc(C)cc2)c2cc(OC)ccc2C1=O (stereo not given),-8%,-5%,5%,-1%,14µM*,-2%
COc1ccc(NC(=O)/C(Cl)=C(/Cl)S(=O)Cc2ccccc2)cn1 (stereo not given),-12%,-47%,1µM*,1.1µM*,-12%,?
Cc1ccc(C)c(NC(=O)c2cc3ccccc3o2)c1,-22%,0%,31%,4%,-4%,?
O=C(NN=Cc1cccc([N+](=O)[O-])c1)c1cc(-c2cccnc2)nc2ccccc12,-2%,12%,.,.,.,?
COc1ccccc1-c1nc2c3ccccc3nc(=S)n2[nH]1,-1%,?,0.35µM*,1.3µM*,-12%,?
S=C(Nc1ccccc1)Nc1ccccn1,.,23%,.,.,.,.
Cc1nn(-c2ccc(F)cc2)c(N)c1C1(O)C(=O)Nc2ccccc21 (stereo not given),4%,19%,12%,-4%,15%,3%
CC1CCN(S(=O)(=O)c2ccc3c(c2)CCC(=O)N3CC(=O)Nc2cccc(C#N)c2)CC1,.,.,.,.,0%,10%
COc1ccc(C(=O)N2CCN(c3nc4c(C)c(Cl)ccc4s3)CC2)c(OC)c1,.,.,.,.,.,-12%
O=C(NCc1ccc(Cl)cc1)c1ccc(CSc2nc3ccncc3[nH]2)cc1,0%,6%,15%,-16%,-4%,-13%
O=C(Nc1ccc(Cl)cc1)/C(=C/c1ccc([N+](=O)[O-])cc1)c1nc2ccccc2s1,.,.,5µM*,5µM*,7%,0%
COc1cccc(NC(=O)CN(C)C(=O)c2ccccc2-c2nc3ccccc3s2)c1,-7%,-2%,.,.,16%,-11%
CCOc1ccc(Br)cc1C1=CC(=O)C[C@H](c2ccc(OC)cc2)C1,2.8µM*,-38%,.,.,?,?
c1ccc(CC2CCN(c3ncnc4sccc34)CC2)cc1,-8%,0%,10µM*,4µM*,3%,0%
O=C(Nc1ccc(OC(F)(F)F)cc1)N1CCN(c2ccnc3cc(Cl)ccc23)CC1,?,?,?,28µM*,?,?
SMILES,uPA surface inh,a7 integrin act,RORgamma inh,Gal4-VP16 FLuc,Mito fusion yeast,BCR signal inh
CC(=O)OCC(=O)[C@@]12OC3(CCCC3)OC1CC1C3CCC4=CC(=O)C=C[C@@]4(C)[C@]3(F)C(O)C[C@]12C (stereo not given in full),.,.,3.5µM*,-11%,.,.
C=C(C)CNC(=S)N=Nc1c(O)[nH]c2ccc([N+](=O)[O-])cc12,1%,-50%,2.5µM*,13µM*,11%,?
Nc1nc(CN2CCCCCC2)nc(Nc2ccccc2)n1,3%,-12%,-30%,-1%[0.365 µM],3%,?
CCCc1cc(C(=O)NNC(=S)NC2CCCCC2)cs1,3%,-9%,3.5µM*,?,-15%,?
Cc1ccc(S(=O)(=O)NNC2=NS(=O)(=O)c3ccccc32)c(C)c1,-2%,33%,10µM*,-28%,1%,-23%
Cc1cc(N/N=C/c2ccc(O)cc2O)nc(-n2nc(C)cc2C)n1,-2%,-21%,1µM*,0.71µM*,-11%,4%
Cc1ccnc(N2C(=O)c3cccc4c([N+](=O)[O-])ccc(c34)C2=O)c1,?,-66%,6.3µM*,0%[0.365 µM],-27%,-7%
C[C@@H]1CN([C@@H](C)CO)C(=O)c2cc(NC(=O)C3CCCCC3)ccc2O[C@@H](C)CCCCO[C@@H]1CN(C)Cc1ccncc1,.,-25%,.,.,.,.
Cc1cccc(NC(=O)CSc2nnc(-c3ccccc3)n2N)c1,0%,14%,1%,1%,-5%,6%
O=C(O)c1ccc(N=Nc2c(O)[nH]c3ccccc23)cc1,-2%,-5%,?,35µM*,-8%,?
Cc1cccn2c(=O)c3cc(C(=O)NC4CCCCC4)n(C)c3nc12,0%,14µM*,-3%,4%,3%,0%
C[C@H]1CCCC(=O)CCC/C=C/c2c(O)cc(O)cc2C(=O)O1,.,.,-3%,?,.,.
CCCCC(=O)Nc1ccc(NC(=S)NC(=O)c2ccco2)cc1OC,-3%,1%,10%,0%,2%,-10%
CCCCc1ccc(NC(=S)N2CCN(c3ccccn3)CC2)cc1,-3%,5%,16µM*,?,-13%,-1%
CCCn1c(SC(C)C(=O)O)nc2ccccc21 (stereo not given),4%,-2%,-24%,4%,-1%,8%
Nc1ccc(N2CCN(c3ccc(Cl)c(Cl)c3)CC2)cc1,-7%,-23%,-23%,-8%,13µM*,7%
COc1cccc(CNC(=S)Nc2cc(C)cc(C)c2)c1,2%,2%,4.5µM*,-16%[10 µM],3%,0%
Cc1cc(NC(=O)c2cncc(Br)c2)ccc1NC(=O)c1cc2ccccc2o1,6%,-49%,?,11µM*,-1%,0%
CN1CCN(S(=O)(=O)c2cccc(C(=O)Nc3nccs3)c2)CC1,-1%,11%,-14%,5%,2%,-6%
COc1ccccc1NC(=O)CC1CCCC1,-2%,-31%,12%,3%,10%,0%
COc1ccc(-c2nc3c4c(ncn3n2)-c2ccccc2CC42CCCC2)cc1,2%,26%,-6%,-14%,7%,0%
COc1ccccc1[C@@H]1C(c2ccc(F)cc2)=NN(c2ccc(Br)cc2)[C@H]1C(=O)N1CCOC1=O,.,.,0%[40.7 µM],3%[40.7 µM],.,.
CCCn1nnnc1NC(=O)c1cccs1,-1%,-5%,0.89µM*,2.8µM*,7%,-5%
O=C(NC(=S)Nc1nc2c(ccc3ccccc32)s1)c1cccs1,-2%,-15%,2.5µM*,3.2µM*,-2%,1%
